Screening data: PubChem, National Center for Advancing Translational Sciences (NCATS)
This is a sample that favours compounds with a hit; in the whole collection about 19% have one here.
TDP1 cell noCPT: qHTS for Inhibitors of human tyrosyl-DNA phosphodiesterase 1 (TDP1): qHTS in cells in absence of CPT; DT40 Tdp1-/- hTDP1 cells, no CPT, ATP luminescence, 48 h; Potency, µM (doses to about 46.2 µM), for the others: top-dose activity change, negative = growth inhibition, hits mostly inhibitors; hit rate 15% among 420,000; AID 686978, 2013; further: potency means the concentration at half of the fitted maximal effect; nearly all actives have a fitted effect of over 55% in size
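Stably hTDP1-transfected Tdp1-null chicken DT40 cells were treated with library compounds minus camptothecin and grown for at least 48 hr at 37 °C, after which cellular ATP was quantified by luminescence.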
HT1080NT lethal: kills 2HG-producing HT-1080-NT fibrosarcoma cells | AID 686970 | Potency, µM (titrated, usually from 46.1 µM), inactives show at the top dose activity, negative = less viability, usual class: cytotoxic | hit rate 1.6% among 360,000 | HT-1080-NT fibrosarcoma viability, CellTiter-Glo ATP luminescence, 48 h;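 further: NT is the 2HG producing partner of a matched IDH1 knockdown line; potency means the concentration at half of the fitted maximal effect; 0% = DMSO-treated cells and -100% = media-only wells without cells; nearly all actives have a fitted effect of over 55% in size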
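HT-1080-NT fibrosarcoma cells (2HG-overproducing), 750 cells/well in RPMI with 5% FBS, dosed after 2 h and incubated 48 h at 37C. CellTiter-Glo luminescence normalized to DMSO and no-cell wells; concentration-response curves fitted and classed.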
IL-1B inflam inh: inhibitors of inflammasome signaling (IL-1 beta secretion) | hit rate 4.7% among 360,000 | THP-1 LPS/ATP IL-1B secretion, AlphaLISA, 16 h; hits give low values | activity change, % at 57.5 µM; in the data active means activity change below about -50%; inconclusive means mostly about -30% to -49%
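Secreted IL-1B measured by AlphaLISA bead assay after 16 h compound exposure of THP-1 cells; compounds (final up to 57.5 uM) added 1 h before LPS (250 ng/mL) and ATP (1.25 mM) stimulation; lower signal means less secretion.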
HT1080 IDH1KD tx: toxicity to HT-1080 IDH1 knockdown cells (counter line); hit rate 2% among 360,000; Potency, µM (titrated, usually from 46.1 µM), without a hit: top-dose activity, negative = toxicity, hits mostly cytotoxic; HT-1080 IDH1 knockdown viability, ATP luminescence, 48 h;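 further: potency means the concentration at half of the fitted maximal effect; 0% = DMSO wells and -100% = cell-free medium wells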
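Luminescent ATP read-out (CellTiter-Glo, 10 min at room temperature) after 48 h compound exposure at 37 °C gave viability of IDH1-knockdown HT-1080 cells. Activity was normalised to DMSO and cell-free wells, then fitted as concentration-response curves.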
DT40 TDP1 CPT: DT40-hTDP1 cell growth loss with CPT; chicken DT40 Tdp1-/-;hTDP1 cells + 20 nM CPT, ATP luminescence, 48 h; Potency, µM (doses to about 46.2 µM), for inactives: top-dose activity change, negative = growth inhibition, usual class: inhibitors; hit rate 12% among 420,000; AID 686979; further: potency means the concentration at half of the fitted maximal effect; nearly all actives have a fitted effect of over 55% in size
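Chicken DT40 Tdp1-/- cells stably complemented with human TDP1 were seeded at 400 cells/well in medium containing 20 nM camptothecin, exposed to pin-transferred compounds, and grown at 37 °C for at least 48 hr. Viability was read as ATP luminescence.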
The depositor's hits bear a star; ? = inconclusive; / = no result given; [ ] = remark or other dose. Unless noted, the call rests on the fitted dose curve; in most records, active means well fitted curve in the direction sought with a large enough effect; inconclusive means small, poorly fitted or top-dose-only effect, or another doubt; inactive means no such curve, though single readings can be large; an effect the other way counts as inactive or inconclusive. Unless noted, on the % scale 0 is the no-effect control and ±100 the full control effect.

SMILES | TDP1 cell noCPT | HT1080NT lethal | IL-1B inflam inh | HT1080 IDH1KD tx | DT40 TDP1 CPT
O=C(CCc1nc(C2=CCN(Cc3cccc(Cl)c3)CC2)no1)Nc1ccccc1F | 12µM* | / | / | / | 15µM*
CCN(CC)P(=S)(c1c(C)nc2ccccn12)c1c(C)nc2ccccn12 | ? | -12% | 32 | ? | 26µM*
CC/C=C/CC(=O)N[C@@H](c1ccccc1)[C@@H](O)C(=O)O[C@H]1C[C@@]2(O)[C@@H](OC(=O)c3ccccc3)C3[C@](C)(C(=O)[C@H](OC(C)=O)C(=C1C)C2(C)C)[C@@H](O)C[C@H]1OC[C@@]31OC(C)=O (some centres not stated) | 0.18µM* | 0.041µM* | 15 | 0.0052µM* | 0.021µM*
CCOC(=O)c1ccc2c(c1)N(C)C(=O)c1ccccc1S2 | ? | 5% | 13 | 8% | ?
N[C@@]1(C(=O)O)CC[C@H](C(=O)O)C1 | -17% | / | / | / | -18%
CCCn1c(=O)n(C)c(=O)c2c(SCC(=O)NC34CC5CC(CC(C5)C3)C4)nc(CC(C)C)nc21 | ? | 12% | 8 | 0% | 15µM*
O=c1[nH]c2ccccc2n1C1CCN(C(c2cc3ccccc3o2)c2nnnn2Cc2ccccc2)CC1 (configuration not stated) | 9.2µM* | 10µM* | ? | 8.2µM* | 10µM*
CCC1C(c2ccccc2)NC(c2ccccc2)CC1(O)c1ccc(F)cc1 (configuration not stated) | 23µM* | 0% | -16 | ? | ?
Cc1ccc(C(C)(C)C)c(OCC(=O)Nc2ccc(Cl)cc2C(=O)c2ccccc2)c1 | ? | / | / | / | -25%
CNC(C)Cc1ccccc1OC (configuration not stated) | -2% | / | / | / | -4%
CCCC(C)C1(CC)C(=O)N=C(S)NC1=O (configuration not stated) | 3% | / | / | / | 1%
Clc1cccc(N2CCNCC2)c1Cl | ? | -22% | 20 | -18% | -16%
OCCCBr | 0%[92.5 µM] | / | / | / | 5%[92.5 µM]
Oc1cc(O)cc(/C=C/c2ccc(O)cc2O)c1 | ? | ? | -4 | ? | ?
CCOc1ccc(Br)c(C2(O)CC(C)N(C)CC2C)c1 (configuration not stated) | -24% | -8% | ? | -4% | 3%
c1ccc2sc(C3CCNCC3)nc2c1 | -26% | 1% | 22 | -2% | 7%
CC(Cc1ccc2c(c1)OCO2)NO (configuration not stated) | -19%[92.5 µM] | / | / | / | -2%[92.5 µM]
COC(=O)C1=C(c2cccc(C#N)c2)C[C@@H]2CC[C@H]1N2C(=O)NCC1CC1 | 2% | 15% | 4 | -4% | 18%
CC(C)CC(NC(=O)CCCNC(=O)CCC(=O)OC1O[C@H]2OC3(C)CC[C@H]4[C@H](C)CCC(C1C)C24OO3)C(=O)O (some centres not stated) | 0.18µM* | 23µM* | -5 | 18µM* | 0.21µM*
COc1ccc(C(c2nnnn2-c2c(C)cccc2C)N2CCC3(CC2)C(=O)NCN3c2ccccc2)cc1 (configuration not stated) | 21µM* | 23µM* | -64* | ? | 15µM*
O=C1NCN(c2ccccc2)C12CCN(C(c1ccccc1)c1nnnn1C1CCCC1)CC2 (configuration not stated) | ? | -1% | ? | -8% | ?
COc1cc(C[C@@H](C)N)c(OC)cc1C | ? | / | / | / | -26%[92.5 µM]
Cc1[nH]n(-c2ccccc2)c(=O)c1C(c1ccc([N+](=O)[O-])cc1)c1c(C)[nH]n(-c2ccccc2)c1=O | ? | 0% | -13 | 5% | 16µM*
COC(=O)c1sc(NC(=O)/C=C/c2ccc(OC)c(OC)c2)c(C(=O)OC)c1C | ? | / | / | / | -9%
COc1ccc(/C=C/c2cc(O)cc(O)c2)cc1 | 4.6µM* | / | / | / | 2.6µM*
Cn1ncnc2c(=O)n(C)c(=O)nc1-2 | 0.29µM* | 0.52µM* | -108* | 1µM* | 0.21µM*
c1cc(OCCN2CC2)ccn1 | 7.3µM* | -6% | 14 | -13% | 3.3µM*
